15 compounds from PubChem BioAssay (Tox21) can be followed below.

A number with no mark means an inactive call. Results filed as inconclusive are left out. The source made the active and inactive calls. The call rests on the fitted dose curve; in most records, active means well fitted curve in the direction sought with a large enough effect in the repeat runs; inconclusive means weak or mixed curves; inactive means no such curve, though single readings can be large; an effect the other way counts as inactive or inconclusive.

Assay [1] is described as follows: qHTS RealTime-Glo MT Cell Viability Assay in HepG2 cells - 8 hour (AID 1224873). Further: nearly all actives have a fitted effect of over 55% in size. The gist of the method: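 Real-time viability: cells seeded at 600 per well together with NanoLuc and cell-permeant prosubstrate, compounds added after 5 h incubation. Luminescence tracked at 0, 8, 16, 24, 32 and 40 h of exposure.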
Background: qHTS replaces the single test concentration by a dilution series.

Assay [2] can be described thus: A CellTox Green Cytotoxicity Assay to monitor cytotoxicity in HEK293 cells - 24 hour (AID 1224875). Further: series mostly up to about 77 µM; nearly all actives have a fitted effect of over 45% in size. The gist of the method: (§1)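 Seeding of HEK293 cells together with cytotoxicity dye preceded a 5 h incubation at 37 C/5% CO2. Test compounds in DMSO were then added and fluorescence monitored across 40 h.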
Assay [3] in a line: A CellTox Green Cytotoxicity Assay to monitor cytotoxicity in HepG2 cells - 16 hour (AID 1224876). Further: nearly all actives have a fitted effect of over 45% in size. The gist of the method:
(§2)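 Nonlytic assay: viable cells exclude the dye, so fluorescence scales with cell death. HepG2 at 600 cells/well, compounds added after 5 h, signal read across 40 h.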

A short description of assay [4]: qHTS RealTime-Glo MT Cell Viability Assay in HepG2 cells - 32 hour (AID 1224877). Further: nearly all actives have a fitted effect of over 55% in size. The essentials: (§3)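 qHTS, HepG2, 600 cells/well, RealTime-Glo (NanoLuc + prosubstrate) added with cells; 5 h preincubation; DMSO compound addition; 37 C; luminescence at 0/8/16/24/32/40 h.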
A short description of assay [5]: A CellTox Green Cytotoxicity Assay to monitor cytotoxicity in HepG2 cells - 40 hour (AID 1224879). Further: nearly all actives have a fitted effect of over 40% in size. The gist of the method:
as §2

The nature of assay [6]: qHTS RealTime-Glo MT Cell Viability Assay in HEK293 cells - 0 hour (AID 1224880). Further: top concentration of the series differs between compounds; nearly all actives have a fitted effect of over 45% in size. The gist of the method: (§4)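 Tox21 screen in HEK293 using RealTime-Glo MT chemistry, with cells and reagent co-dispensed. Luminescence proportional to viable cell number was captured at intervals during 40 h compound exposure at 37 C.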
Assay [7] is described as follows: A CellTox Green Cytotoxicity Assay to monitor cytotoxicity in HEK293 cells - 32 hour (AID 1224881). Further: nearly all actives have a fitted effect of over 40% in size. The essentials: as §1
Assay [8] can be described thus: A CellTox Green Cytotoxicity Assay to monitor cytotoxicity in HepG2 cells - 0 hour (AID 1224882). Further: nearly all actives have a fitted effect of over 35% in size. The essentials:
as §2

The nature of assay [9]: A CellTox Green Cytotoxicity Assay to monitor cytotoxicity in HepG2 cells - 32 hour (AID 1224883). Further: nearly all actives have a fitted effect of over 50% in size. The gist of the method: as §2
The nature of assay [10]: A CellTox Green Cytotoxicity Assay to monitor cytotoxicity in HEK293 cells - 16 hour (AID 1224888). Further: nearly all actives have a fitted effect of over 35% in size. The gist of the method: as §1
Assay [11] in a line: qHTS assay to identify small molecule antagonists of the estrogen receptor alpha (ER-alpha) signaling pathway using the BG1 cell line in the presence of 0.1 nM 17-beta-estradiol - cell viability counter screen (AID 1259241). Further: nearly all actives have a fitted effect of over 40% in size. The essentials:
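The cell line endogenously expresses full-length ER-alpha and carries four EREs driving luciferase. Cells are cultured 5 days hormone-free, treated 22 hr with compounds and 0.1 nM estradiol, then viability is read by fluorescence.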

A short description of assay [12]: A CellTox Green Cytotoxicity Assay to monitor cytotoxicity in HepG2 cells - 24 hour (AID 1224878). Further: nearly all actives have a fitted effect of over 45% in size. The gist of the method:
as §2

The nature of assay [13]: A CellTox Green Cytotoxicity Assay to monitor cytotoxicity in HEK293 cells - 8 hour (AID 1224884). Further: nearly all actives have a fitted effect of over 35% in size. The gist of the method: as §1
A short description of assay [14]: qHTS RealTime-Glo MT Cell Viability Assay in HepG2 cells - 16 hour (AID 1224885). Further: nearly all actives have a fitted effect of over 50% in size. The essentials: as §3
A short description of assay [15]: qHTS RealTime-Glo MT Cell Viability Assay in HEK293 cells - 8 hour (AID 1224887). Further: nearly all actives have a fitted effect of over 50% in size. Further: potency means the concentration at half of the fitted maximal effect. On activity change, negative = cytotoxicity: top concentration of the series differs between compounds. The essentials: as §4
Assay [16] is described as follows: qHTS RealTime-Glo MT Cell Viability Assay in HepG2 cells - 0 hour (AID 1224889). Further: nearly all actives have a fitted effect of over 50% in size. The gist of the method: as §3
A short description of assay [17]: A CellTox Green Cytotoxicity Assay to monitor cytotoxicity in HepG2 cells - 8 hour (AID 1224890). Further: nearly all actives have a fitted effect of over 45% in size. The essentials: as §2
Assay [18] is described as follows: qHTS RealTime-Glo MT Cell Viability Assay in HEK293 cells - 40 hour (AID 1224874). Further: nearly all actives have a fitted effect of over 50% in size. Further: potency means the concentration at half of the fitted maximal effect. Conditions: RealTime-Glo luminescence; max response: hits give low values. The essentials:
as §4

Assay [19] can be described thus: qHTS RealTime-Glo MT Cell Viability Assay in HEK293 cells - 24 hour (AID 1224886). Further: nearly all actives have a fitted effect of over 50% in size. Further: potency means the concentration at half of the fitted maximal effect. On activity change, negative = cytotoxicity: top concentration of the series differs between compounds. The essentials: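 Assay medium contained NanoLuc luciferase plus cell-permeant prosubstrate, added with HEK293 cells at 600 cells/well. After 5 h at 37 C/5% CO2 compounds were added; plates stayed at 37 C for 40 h with serial luminescence reads.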
On the % scale 0 is the no-effect control and ±100 the full control effect.

As to `COc1ccc(S(=O)(=O)N2c3ccc(Cl)cc3[C@@](O)(c3ccccc3Cl)[C@H]2C(=O)N2CCC[C@@H]2C(N)=O)cc1OC`, the outcome in assay [1], in assay [2], in [3], in assay [4], in assay [8] and in assay [10] was inactive. Moreover, the Potency entry in assay [5], in [6], in [7], in assay [9] and in assay [11] was “inactive” each time.

As for `Cc1nc2n(c(=O)c1CCN1CCC(c3noc4cc(F)ccc34)CC1)CCC[C@H]2O`, the viability change, negative = cytotoxic in assay [1] is -0.0945% [at 15.8 µM]. For the same compound, the results for the activity change in assay [2] and in assay [10] were -3.48% [at 15.8 µM] and 1.32% [at 15.8 µM], respectively. Further, the cytotoxicity increase in assay [3] is -0.968% [at 15.8 µM]; in assay [5] it was 0.318% [at 15.8 µM]; in [7], 6.5% [at 15.8 µM]; in assay [9] it was 2.66% [at 15.8 µM]; in assay [13] it was 2.15% [at 15.8 µM]; in assay [17], -0.979% [at 15.8 µM]. Moreover, the activity change, negative = cytotoxic is 0.664% [at 15.8 µM] in [4] and -0.162% [at 15.8 µM] in assay [14]. The cytotoxicity in [12] is 0.861% [at 15.8 µM]; in assay [8], -4% [at 15.8 µM]. Moreover, the activity change, negative = cytotoxicity was 7.51% [at 15.8 µM] in assay [6], 2.14% [at 15.8 µM] in assay [16] and 1.89% [at 19 µM] in assay [11]. The Potency in assay [15] was 3.69 µM (active).

As for `CCOc1cc([N+](=O)[O-])c(OCC)cc1N1CCOCC1`, the compound was classed as inactive in [1], in [3], in assay [4], in assay [8], in assay [10] and in [17]. Moreover, the Potency in assay [18], in assay [19] and in assay [15] was 15.5 µM (active) throughout. In addition, the Potency result in assay [5], in assay [6], in assay [7], in assay [9] and in assay [13] was “inactive” each time.

With `COc1ccc(Br)c(C)c1`, the compound was called inactive in assay [1], in [2], in assay [3], in assay [4], in assay [12] and in [8]. The result in assay [14], in assay [10] and in assay [17] was inactive. Moreover, in [18], the max response is 4.1%. Besides, the Potency entry in assay [5], in assay [7], in [9], in assay [13], in assay [19] and in [15] was “inactive” in each case. In addition, the Potency result in assay [16] and in assay [11] was “inactive” throughout.

As for `C=C(C)C(=O)OCc1ccccc1`, the outcome in [1], in assay [2], in assay [3], in assay [4], in [12] and in [8] was inactive. Also, the outcome in assay [10] and in assay [17] was inactive. In [18], the max response is -7.63%. Moreover, the Potency result in [5], in assay [7], in assay [9], in assay [13], in [19] and in assay [15] was “inactive” each time. Also, the Potency result in assay [16] and in assay [11] was “inactive” each time.

On to `O=Cc1ccc(Cl)c(Cl)c1`, for which the compound was called inactive in assay [1], in assay [3], in [4], in assay [8] and in assay [10]. In addition, the Potency result in assay [5], in [6], in assay [7], in assay [9], in [13] and in assay [19] was “inactive” throughout. Also, the Potency result in [15], in assay [16] and in assay [11] was “inactive” each time.

On to `CCCCCCCCOS(=O)(=O)O`, for which the compound was called inactive in assay [1], in [4], in [12], in assay [8], in assay [14] and in assay [10]. Also, the result in assay [17] was inactive. Also, the max response in assay [18] was 2.61%. For the same compound, the Potency result in [5], in [6], in assay [7], in assay [9], in assay [13] and in assay [19] was “inactive” throughout. The Potency entry in assay [15] and in assay [11] was “inactive” throughout.

As to `CC(=O)c1ccc2c(c1)Cc1ccccc1-2`, the result in assay [1], in assay [2], in assay [3], in assay [4], in assay [8] and in assay [14] was inactive. Further, the call in [10] and in assay [17] was inactive. Moreover, the max response in assay [18] was -0.213%. Moreover, the Potency entry in assay [5], in assay [7], in assay [9], in [13], in [19] and in assay [15] was “inactive” in each case. In addition, the Potency entry in assay [16] and in assay [11] was “inactive” in each case.

On to `CCCCCCCCC(=O)Cl`, for which the result in assay [1], in [2], in assay [4], in [12], in assay [8] and in assay [14] was inactive. Further, the call in [10] and in assay [17] was inactive. Also, the max response in [18] is 10.1%. Moreover, the Potency result in assay [5], in assay [6], in [7], in assay [9], in assay [13] and in [19] was “inactive” throughout. For the same compound, the Potency entry in assay [15], in assay [16] and in [11] was “inactive” throughout.

With `CC(C)(C)NC(N)=O`, the outcome in assay [1], in assay [3], in assay [4], in assay [12], in assay [8] and in assay [14] was inactive. Besides, the compound was called inactive in assay [10] and in assay [17]. Further, in assay [18], the max response is 1.11%. Besides, the Potency result in assay [5], in assay [6], in assay [7], in assay [9], in [19] and in assay [15] was “inactive” in each case. Further, the Potency result in assay [16] and in assay [11] was “inactive” each time.

As to `C=C(C)C(=O)OCCOP(=O)(O)OCCOC(=O)C(=C)C`, the outcome in [1], in assay [3], in assay [4], in assay [12], in assay [8] and in [10] was inactive. Also, in [18], the max response is -2.48%. Moreover, the Potency entry in [5], in [6], in [7], in assay [9], in [13] and in [19] was “inactive” each time. The Potency result in [15] and in assay [11] was “inactive” throughout.

As for `CCCN1C[C@H](CSC)C[C@@H]2c3cccc4[nH]cc(c34)C[C@H]21`, the compound was classed as inactive in [1], in assay [2], in assay [3], in assay [4], in assay [12] and in assay [8]. The outcome in assay [14], in [10] and in assay [17] was inactive. Further, the max response in assay [18] was -0.0801%. The Potency entry in assay [5], in assay [7], in assay [9], in assay [13], in assay [19] and in [15] was “inactive” throughout. For the same compound, the Potency result in assay [16] and in [11] was “inactive” each time.

In the case of `C#CC(C)N(C)C(=O)Nc1ccc(Cl)cc1` (stereo unspecified), the call in assay [1], in assay [2], in assay [4], in assay [12], in [8] and in assay [14] was inactive. Besides, the compound was called inactive in [10] and in assay [17]. The Potency entry in assay [5], in [6], in assay [7], in [9], in assay [13] and in assay [16] was “inactive” each time. Moreover, the Potency result in [11] was “inactive”.

Turning to `CC(C)NCC(O)COc1ccc(COCCOC(C)C)cc1` (stereo unspecified), the outcome in assay [1], in assay [2], in assay [3], in assay [4], in assay [12] and in assay [8] was inactive. The result in [14], in assay [10] and in assay [17] was inactive. Also, the Potency result in [5], in assay [6], in [7], in assay [9], in assay [13] and in assay [19] was “inactive” throughout. For the same compound, the Potency result in assay [15], in assay [16] and in [11] was “inactive” throughout.

With `CC1COc2ccccc2N1` (stereo unspecified), the result in [1], in assay [2], in assay [3], in assay [4], in [12] and in assay [8] was inactive. The compound was called inactive in [14], in assay [10] and in assay [17]. Moreover, the Potency result in assay [5], in assay [6], in [7], in assay [9], in [13] and in [15] was “inactive” in each case. In addition, the Potency entry in assay [11] is “inactive”.
